Hit rate of the full screen: of about 410,000 compounds, about 7,200 (1.8%) were called active. Entries that show only a call come without a potency. Roughly 7% stayed inconclusive and do not appear here. The sample holds actives, similar compounds and a random draw of the others, so the mix is not that of the screen. The call rests on the fitted dose curve; in most records, active means well fitted activation curve with a large enough effect; inconclusive means small, poorly fitted or top-dose-only effect, or another doubt; inactive means no such curve, though single readings can be large or run the other way.
Potency means the concentration at half of the fitted maximal effect.

The assay in a line: qHTS of TDP-43 Inhibitors. Further: nearly all actives have a fitted effect of over 50% in size. The note with it: TDP-43 expressing yeast growth rescue, BacTiter-Glo, 24 h; series mostly up to 46.1 µM. The text has this:
The goal of this project is to identify new chemical probes capable of reversing the toxicity associated with TDP-43 which is associated with frontotemporal lobar degeneration and amyotrophic lateral sclerosis. These compounds will provide a complementary approach to deciphering the tangled mechanisms of toxicity and protection that we have uncovered through genome-wide genetic screens and are beginning to uncover in a large-scale proteomics analysis with mass spectroscopy.
To this end, a miniaturized assay was developed to be screened against the Molecular Libraries Small Molecule Repository (MLSMR) to discover TDP-43 inhibitors. Please note that in the set-up this yeast-based assay compounds that inhibit as TDP-43, have a read-out as activators.
NIH Chemical Genomics Center [NCGC]
NIH Molecular Libraries Probe Centers Network [MLPCN]
Assay Submitter (PI): Susan Lindquist, Whitehead Institute/MIT
Dispense 2.5 microL yeast galactose medium per 1536-well plate, pin compound, dispense 2.5 microL TDP-43 expressing yeast in galactose medium at OD600=0.02 (pregrown in raffinose medium to mid-log phase) per well, incubate for 24 hr at 30 deg C, and cell growth will be measured using 5 microL of Bactiter/Glo reagent to entire plate and read using Luminescence Protocol in ViewLux.
(In general: In qHTS, concentration-response curves come from the screen itself.)
In the case of `COc1ccc(NC(=O)C(c2ccccc2)N2Cc3ccccc3C2=O)cc1` (stereo unspecified), the growth rescue (activation) is 0% [at 9.22 µM] (inactive).
Regarding `Cc1ccc(CN2CCC(CNC(=O)c3cnn(-c4ccccc4Cl)c3C3CCN(C(=O)OC(C)(C)C)CC3)CC2)cc1`, the Potency entry was “inactive”.
The same measure, in the same setting: the value for `C=Cc1ccc(C(=O)N2CCCC(CCC(=O)N3CCN(c4ccccn4)CC3)C2)cc1` (stereo unspecified) was 3.55 µM (active); that for `COc1ccc(-c2nc(Cn3c(=O)cc(C)c4c(C)nn(-c5ccccc5)c43)c(C)o2)cc1OC` was “inactive”.
On to `Cc1cc2nc(C(F)(F)F)cc(-c3cccs3)n2n1`, for which the Potency result is “inactive”.
On to `C=CCOc1ccc(/C=N/NC(=O)C(C)Sc2ccccn2)cc1OCC` (stereo unspecified), for which the Potency result was “inactive”.
`CC1(C(=O)NCc2ccco2)Cc2c(-c3ccc4c(c3)OCO4)ccnc2O1` (stereo unspecified): the Potency entry was “inactive”.
Still for that read-out and setting: the result for `CCc1ccccc1NC(=O)N1CCN(C(=O)c2nsc3ccccc23)CC1` reads “inactive”.
For `O=C(CSc1ccc(C(F)(F)F)cc1[N+](=O)[O-])NCCOc1ccccc1`, the Potency entry was “inactive”.
The same measure, in the same setting: the value for `CCC(=O)N1CCc2cc(S(=O)(=O)NC(Cc3ccccc3)C(=O)NCc3ccccc3)ccc21` (stereo unspecified) was “inactive”; that for `CCCS(=O)(=O)c1c(Nc2ccccc2C)sc(C(=O)c2ccccc2)c1N` was “inactive”.
Still for that read-out and setting: the result for `CCn1c(CN2C(=O)CSc3ccccc32)n[nH]c1=S` reads “inactive”.
Regarding `COc1ccccc1N1CCN(C(=O)c2cc3c(-c4ccc(Cl)cc4)nn(C)c3s2)CC1`, the Potency was 35.5 µM (active).
For the compound `CCCOc1ccccc1C1CC(=O)Nc2cc3c(cc21)OCO3` (stereo unspecified), the Potency is 20 µM (active).
Consider `CCOc1ccc(OCC)c(NC(=O)c2cc(C)nc3c2c(C)nn3-c2cccc(Cl)c2C)c1`, for which the growth rescue (activation) is 19.8% [at 9.22 µM] (inactive).
With `O=C(COC(=O)c1cccc(Cl)c1)NC1CCCCCCC1`, the Potency was 22.4 µM (active).
Turning to `COc1cccc(CNc2nccn(-c3ccc(OC)c(OC)c3)c2=O)c1`, the Potency entry was “inactive”.
Consider `COc1ccccc1N1CCN(c2ncnc3sc(C)c(-c4ccccc4)c23)CC1`, for which the Potency was 17.8 µM (active).
Take `CCc1nnc(SCc2c(F)cccc2Cl)c2cc3sccc3n12`: the Potency result was “inactive”.
As for `O=C(COc1ccccc1)Nc1nonc1NC(=O)COc1ccccc1`, the Potency result was “inactive”.
For `O=C(COc1ccccc1F)NNC(=O)c1cc(Br)ccc1Cl`, the Potency result was “inactive”.
As to `CCN(CC)S(=O)(=O)c1ccc2nc(CSc3nnnn3-c3ccc(O)cc3)[nH]c2c1`, the Potency result is “inactive”.
Turning to `COc1ccc(N(CC(=O)NC(C)(C)C)C(=O)c2ccco2)cc1`, the Potency entry was “inactive”.
As for `Cc1ccccc1N1CC(C(=O)Nc2ccc3c(c2)OCO3)CC1=O` (stereo unspecified), the Potency entry is “inactive”.
On to `CCOc1ccccc1C(=O)NC1(C(F)(F)F)C(=O)Nc2c1c(=O)[nH]c(=O)n2-c1ccc(F)cc1` (stereo unspecified), for which the Potency result is “inactive”.
On the same count and under the same terms, the value for `CN(C(=O)c1cc2c(=O)n3ccccc3nc2s1)C1CCCCC1` was 14.1 µM (active).
With `CC(C)(C)OC(=O)N1CCN(C(=O)c2[nH]c(C(F)(F)F)nc2-c2ccccc2)CC1`, the Potency entry is “inactive”.
With `CCCCCC(=O)Nc1ccc(-c2cn3cccnc3n2)cc1`, the Potency result is “inactive”.
As to `CCn1c(COc2ccccc2)nnc1SCC(=O)Nc1ccc2c(c1)OCCO2`, the Potency entry was “inactive”.
With `O=C(Nc1ccc(S(=O)(=O)Nc2ncccn2)cc1)C12CC3CC(CC(C3)C1)C2`, the Potency entry was “inactive”.
For `N#C/C(=C\c1cccc(F)c1)c1nc(-c2cc3c(ccc4ccccc43)oc2=O)cs1`, the Potency result is “inactive”.
On to `COCCN(Cc1ccco1)C(=O)Cn1ncc2c([nH]c3ccccc32)c1=O`, for which the Potency entry is “inactive”.
As to `COc1ccc(SCc2cc(=O)c3ccc(C)c(C)c3[nH]2)cc1`, the Potency result is “inactive”.
As for `CC1CCN(Cc2nc(-c3ccc(Cl)cc3)no2)CC1`, the Potency entry is “inactive”.
Regarding `COc1ccccc1NC(=O)c1sc2nc(C)c(C(=O)Nc3ccc(Cl)cc3)c(-c3ccc(Br)cc3)c2c1N`, the Potency result was “inactive”.
In the case of `COc1ccc(CNC(=O)CSc2nc3ccccc3nc2Cc2ccccc2)cc1`, the Potency entry was “inactive”.
With `Cc1ccc(-c2noc(-c3nnn(-c4cccc(C(F)(F)F)c4)c3N)n2)cc1`, the Potency result was “inactive”.
Still for that read-out and setting: the result for `CCC(c1nnnn1-c1ccc2c(c1)OCCO2)N1CCN(c2ccc(C(F)(F)F)cn2)CC1` (stereo unspecified) reads 22.4 µM (active); that for `COc1ccccc1Nc1cc(C(=O)NCCCN(C)C2CCCCC2)c2ccccc2n1`, “inactive”.
For the compound `CCn1c(C(=O)Nc2cc(Cl)ccc2C)cc2sc(Cl)cc21`, the Potency entry was “inactive”.
For the compound `Cc1nc2ccccn2c(=O)c1NC(=O)c1c(F)cccc1F`, the Potency result was “inactive”.
For the compound `CCn1c2c(c(=O)n3ncc(C(=O)N4CCN(c5ccccc5)CC4)c13)CN(Cc1ccc(OC)cc1)CC2`, the Potency result was “inactive”.
The same measure, in the same setting: the result for `CCCCC(=O)Nc1ccccc1N1CCN(c2ccc(F)cc2)CC1` reads 22.4 µM (active).
Same read-out and setting: the result for `O=C(CCNC(=O)c1ccc(Cl)cc1)NC1CCCc2ccccc21` (stereo unspecified) reads “inactive”.
As to `COc1ccccc1N1CCN(C(=O)CSc2ncnc3c2cnn3-c2ccc(C)c(C)c2)CC1`, the Potency entry is “inactive”.
`Cc1ccc(NC(=O)c2cn3c4c(ccc(Cl)c4c2=O)OC(C)C3)cc1C` (stereo unspecified): the Potency result is “inactive”.
Consider `Cc1ccccc1-n1c(=O)c2ccccc2n(Cc2ccc(F)cc2)c1=O`, for which the Potency entry is “inactive”.
With `O=C(NC1CCCCC1)c1ccc(Cn2c(SCc3ccccc3)nc3cccnc32)cc1`, the Potency entry is “inactive”.
With `COc1ccc(N)c(C)c1`, the Potency entry was “inactive”.
Same read-out and setting: the value for `COc1ccc(C2NC(=O)N(C)C3=C2C(=O)N(c2ccc(C(=O)O)cc2)C3)cc1` (stereo unspecified) was “inactive”; that for `CC1(C)Cc2ccccc2/C(=C/C(=O)c2ccccc2)N1` was 12.6 µM (active); that for `CCC1=Nc2cc(C(=O)NCCCOC(C)C)ccc2Sc2ccc(C)cc21` was “inactive”.
As for `O=C(CSc1nc(-c2cccc(F)c2)[nH]c1-c1ccccc1)Nc1ccc2c(c1)OCO2`, the Potency is 20 µM (active).
Same read-out and setting: the value for `COc1ccccc1N1CCN(c2ncnc3onc(-c4cccc(Cl)c4)c23)CC1` was “inactive”; that for `Cc1cc(C)cc(NC(c2nnc(-c3cccc(F)c3)o2)c2ccc(F)cc2Cl)c1` (stereo unspecified) was “inactive”; that for `O=[N+]([O-])c1cc(-c2nc(-c3ccccc3)no2)ccc1NCc1ccco1` was “inactive”.
Still for that read-out and setting: the value for `O=C(CSc1ccc(-c2ccccn2)nn1)Nc1ccccc1` was 28.2 µM (active); that for `CC(N=Cc1nc(-c2ccccc2)oc1O)c1ccccc1` (stereo unspecified) was 12.6 µM (active); that for `CCCC(=O)Nc1cc2nn(-c3ccccc3)nc2cc1C` was “inactive”.
Same read-out and setting: the result for `CCCCCn1c(=O)[nH]c2cc(C(=O)Nc3cc(C)cc(C)c3)ccc2c1=O` reads “inactive”.
As to `CCOc1ccc(N2CC(C)Cn3c2nc2c3c(=O)n(Cc3c(F)cccc3Cl)c(=O)n2C)cc1` (stereo unspecified), the Potency entry was “inactive”.
As to `O=C(NCc1cccnc1)C(=O)NCC(c1cccnc1)N1CCN(c2ccccc2)CC1` (stereo unspecified), the Potency entry was “inactive”.
In the case of `Cc1oc(-c2ccccc2)nc1Cn1c(SCc2cccc(C(F)(F)F)c2)nc2cccnc21`, the Potency was 20 µM (active).
Take `COc1ccc2oc(-c3ccc(C)c(NC(=O)c4sc5ccccc5c4Cl)c3)nc2c1`: the Potency result is “inactive”.
On to `CC(=O)c1nc2ccccc2n1Cc1ccccc1`, for which the Potency was 11.2 µM (active).
As to `CCc1nn(CCCC(=O)NCc2ccccc2OC)c(=O)c2cc3occc3n12`, the Potency entry is “inactive”.
In the case of `COc1ccc(C(C(=O)NCc2ccccc2)n2c(=O)c(-c3ccccc3)nc3ccccc32)cc1` (stereo unspecified), the Potency result is “inactive”.
For the compound `CCOC(=O)c1ccc(NC(=O)CSc2nc3c([nH]c4ccccc43)c(=O)n2C)cc1`, the Potency entry was “inactive”.
Consider `O=C(Nc1nc2ccc(F)cc2s1)c1nc(SCc2ccccc2F)ncc1Cl`, for which the Potency entry was “inactive”.
Still for that read-out and setting: the value for `CCOc1ccc(OCC)c(NC(=O)c2c(C)nn(-c3ccccc3)c2-n2cccc2)c1` was “inactive”.
As to `CN(C(=O)c1ccccc1)c1nccnc1C#N`, the Potency result is “inactive”.
As to `COc1ccc(C2=NN(C(=O)CSc3nc(=O)n4ccc(C)cc4n3)C(c3ccc(C)cc3)C2)cc1` (stereo unspecified), the Potency entry is “inactive”.
On the same count and under the same terms, the value for `Cc1cccn2c(=O)c(C(=O)NC(C)c3ccccc3)cnc12` (stereo unspecified) was “inactive”.
On to `COc1ccc(CNc2nc(-c3ccc(Cl)cc3)nn2S(=O)(=O)c2ccc(C)cc2)cc1`, for which the Potency entry was “inactive”.
Still for that read-out and setting: the result for `CCOC(=O)C1CCCN(C(=O)c2ccc(-n3ccc4ccccc43)s2)C1` (stereo unspecified) reads “inactive”.
On to `COCCNC(=O)c1ccc2c(c1)N=C(C)c1cc(C)ccc1S2`, for which the Potency entry is “inactive”.
For `COc1ccc(Nc2ncc(C(=O)N3CCN(c4ccccc4OC)CC3)c3ccccc23)cc1`, the Potency entry is “inactive”.
`Cc1ccc2c(c1)N(C(=O)CCC(=O)N1CCc3ccccc3C1)CCO2`: the Potency result was “inactive”.
As for `Cc1cc(C)cc(-n2ccnc2SCC(=O)Nc2nc3ccccc3s2)c1`, the Potency entry was “inactive”.
Take `COc1ccc(C2Sc3ccccc3NC3=C2C(=O)c2ccccc23)c(OC)c1OC` (stereo unspecified): the Potency result is “inactive”.
Regarding `CCc1cccc(CC)c1NC(=O)Cn1c(=O)c(-c2cc(C)ccc2NC(C)=O)nc2ccccc21`, the Potency entry is “inactive”.
As for `COc1ccc2oc(C(=O)NCc3ccco3)c(C)c2c1`, the Potency was 12.6 µM (active).
Same read-out and setting: the result for `CCOc1ccc(NC(=O)CCC(=O)N2CC(C)Oc3ccc(C)cc32)cc1` (stereo unspecified) reads “inactive”; that for `O=C(O)C1CC(=O)N(Cc2cccnc2)C1` (stereo unspecified), “inactive”; that for `CC1=C(C(=O)Nc2ccccc2Cl)C(c2cccs2)n2ncnc2N1` (stereo unspecified), “inactive”.
On the same count and under the same terms, the value for `Cc1[nH]c2ccccc2c1C(c1ccccc1)c1cccs1` (stereo unspecified) was 25.1 µM (active); that for `Cc1cc2c(cc3c(SCc4nc(-c5ccccc5)oc4C)nnc(C)n32)o1` was 17.8 µM (active).
With `Cc1oc2cc(Br)c(O)c(Br)c2c1C(=O)c1ccccc1`, the Potency was 22.4 µM (active).
Same read-out and setting: the result for `CCc1noc(C)c1C(=O)OCC(=O)c1ccc(NC(=O)CC(C)C)cc1` reads “inactive”; that for `COc1ccc(CCN2C(=O)N(c3cccc(OC)c3)C(=O)C2CC(=O)Nc2ccccc2)cc1` (stereo unspecified), “inactive”.
As for `Cc1ccc(CSc2nc3ccsc3c(=O)n2CCC(C)C)cc1`, the Potency entry is “inactive”.
As to `CSCc1cc(N(C)C)nc(SCc2ccc(Cl)cc2Cl)n1`, the Potency result was “inactive”.
For `COc1ccc(-c2onc(C)c2C)cc1S(=O)(=O)NCCc1ccccc1`, the Potency is 15.8 µM (active).
For the compound `COc1ccccc1N1CCN(c2ncnc3onc(-c4ccc(F)cc4)c23)CC1`, the Potency was 15.8 µM (active).
As to `O=S(=O)(NCc1ccc(Cl)cc1Cl)c1cccs1`, the Potency was 8.91 µM (active).
Consider `CCOC(=O)Cc1csc(SCC(=O)Nc2ccc(C)cc2F)n1`, for which the Potency result is “inactive”.
As for `COc1ccc(Cn2ccn(Cc3cccc(OC)c3)c(=O)c2=O)cc1`, the Potency result is “inactive”.
`COc1ccc2c(c1)CC[C@@H]1[C@@H]2CC[C@]2(C)C(=O)CC[C@@H]12`: the Potency was 12.6 µM (active).
With `Cc1ccc(C(=O)Nc2ccccc2F)cc1S(=O)(=O)N1CCOCC1`, the Potency result was “inactive”.
Regarding `Cc1c(Cl)cccc1NC(=O)C1CCCN(C(=O)c2cnn(-c3ccccc3)c2-n2cccc2)C1` (stereo unspecified), the Potency entry was “inactive”.
For the compound `O=C(COC(=O)COc1cccc(F)c1)NCC1CCCCC1`, the Potency result was “inactive”.
